Results taken from PubChem BioAssay AID1159580 (chemical genetic matrix, 2015).
Hit rate of the full screen: of about 5,500 compounds, about 2,000 (36%) were called active. Inconclusive results (about 18%) are left out. Cut-off read from the data, not from the text of the source: active = normalized growth mostly below about 0.91 (no sharp cut-off); inconclusive = no clear call, values can overlap the other calls; inactive = mostly above about 0.92. Some of the results follow.

Assay: chemical genetic growth profiling, strain panel (AID 1159580);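 note: tested at 20 µM; growth read once vehicle control cultures reached saturation at 30 °C; 1 = growth at the plate median or of vehicle wells; lower values mean less growth of the strain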
Conditions: growth OD

Measured: normalized growth

O=C(CCc1ccc(O)cc1)c1c(O)cc(O)cc1O[C@@H]1O[C@H](CO)[C@@H](O)[C@H](O)[C@H]1O
inactive: S. cerevisiae deletion strains, locus YJR075W, strain HOC1, active compounds read low 1.05 | S. cerevisiae deletion strains, locus YKL009W, strain mrt4, active compounds read low 0.978 | S. cerevisiae deletion strains, locus YKL068W, active compounds read low 1 | S. cerevisiae deletion strains, locus YKL085W, strain MDH1 (second series), active compounds read low 0.988 | S. cerevisiae deletion strains, locus YKL085W, strain MDH1, active compounds read low 0.988 | S. cerevisiae deletion strains, locus YKL160W, strain elf1, active compounds read low 1.01 | S. cerevisiae deletion strains, locus YKR001C, strain vps1, active compounds read low 1 | S. cerevisiae deletion strains, locus YKR026C, strain gcn3, active compounds read low 1.01 | S. cerevisiae deletion strains, locus YKR091W, strain srl3, active compounds read low 1.01 | S. cerevisiae deletion strains, locus YLL001W, strain dnm1, active compounds read low 1.01 | S. cerevisiae deletion strains, locus YLL026W, active compounds read low 1.02 | S. cerevisiae deletion strains, locus YLL041C, strain sdh2, active compounds read low 1.01 | S. cerevisiae deletion strains, locus YLR027C, strain aat2, active compounds read low 1.01 | S. cerevisiae deletion strains, locus YLR039C, strain RIC1, active compounds read low 1.08 | S. cerevisiae deletion strains, locus YLR058C, strain SHM2, active compounds read low 1.01 | S. cerevisiae deletion strains, locus YLR102C, strain apc9, active compounds read low 1.01 | S. cerevisiae deletion strains, locus YLR113W, strain HOG1, active compounds read low 0.956 | S. cerevisiae deletion strains, locus YLR221C, strain rsa3, active compounds read low 1.02 | S. cerevisiae deletion strains, locus YLR258W, strain gsy2, active compounds read low 1.04 | S. cerevisiae deletion strains, locus YLR262C, strain YPT6 (second series), active compounds read low 1.02 | S. cerevisiae deletion strains, locus YLR262C, strain YPT6, active compounds read low 1.14 | S. cerevisiae deletion strains, locus YLR268W, strain sec22, active compounds read low 1 | S. cerevisiae deletion strains, locus YLR320W, strain mms22, active compounds read low 1.02 | S. cerevisiae deletion strains, locus YLR330W, strain CHS5, active compounds read low 1.01 | S. cerevisiae deletion strains, locus YLR342W, strain FKS1 (second series), active compounds read low 1.01 | S. cerevisiae deletion strains, locus YLR342W, strain FKS1, active compounds read low 1.02 | S. cerevisiae deletion strains, locus YLR357W, strain rsc2, active compounds read low 1 | S. cerevisiae deletion strains, locus YLR370C, strain arc18, active compounds read low 1.01 | S. cerevisiae deletion strains, locus YLR371W, strain rom2, active compounds read low 0.997 | S. cerevisiae deletion strains, locus YLR384C, strain iki3, active compounds read low 1.03 | S. cerevisiae deletion strains, locus YLR418C, strain cdc73, active compounds read low 1.03 | S. cerevisiae deletion strains, locus YML016C, strain PPZ1, active compounds read low 1.02 | S. cerevisiae deletion strains, locus YML032C, strain rad52, active compounds read low 0.986 | S. cerevisiae deletion strains, locus YML120C, strain ndi1, active compounds read low 1.01 | S. cerevisiae deletion strains, locus YML124C, strain tub3, active compounds read low 0.993 | S. cerevisiae deletion strains, locus YMR058W, strain fet3, active compounds read low 1.02 | S. cerevisiae deletion strains, locus YMR078C, strain ctf18, active compounds read low 0.991 | S. cerevisiae deletion strains, locus YMR125W, strain sto1, active compounds read low 1.02 | S. cerevisiae deletion strains, locus YMR129W, active compounds read low 1.01 | S. cerevisiae deletion strains, locus YMR205C, strain PFK2, active compounds read low 1.02 | S. cerevisiae deletion strains, locus YMR223W, strain ubp8, active compounds read low 0.992 | S. cerevisiae deletion strains, locus YMR231W, strain pep5, active compounds read low 1.01 | S. cerevisiae deletion strains, locus YMR263W, strain SAP30, active compounds read low 1.03 | S. cerevisiae deletion strains, locus YMR307W, strain GAS1, active compounds read low 1.23 | S. cerevisiae deletion strains, locus YNL067W, strain RPL9B, active compounds read low 1.04 | S. cerevisiae deletion strains, locus YNL071W, strain lat1, active compounds read low 1.01 | S. cerevisiae deletion strains, locus YNL153C, strain GIM3, active compounds read low 1.04 | S. cerevisiae deletion strains, locus YNL183C, strain NPR1, active compounds read low 0.937 | S. cerevisiae deletion strains, locus YNL209W, strain ssb2, active compounds read low 1.01 | S. cerevisiae deletion strains, locus YNL233W, strain BNI4, active compounds read low 1.03 | S. cerevisiae deletion strains, locus YNL248C, strain rpa49, active compounds read low 1.01 | S. cerevisiae deletion strains, locus YNL250W, strain rad50, active compounds read low 0.986 | S. cerevisiae deletion strains, locus YNL271C, strain bni1, active compounds read low 0.992 | S. cerevisiae deletion strains, locus YNL298W, strain CLA4, active compounds read low 0.998 | S. cerevisiae deletion strains, locus YNL307C, strain MCK1, active compounds read low 0.991 | S. cerevisiae deletion strains, locus YNL322C, strain KRE1 (second series), active compounds read low 1.02 | S. cerevisiae deletion strains, locus YNL322C, strain KRE1, active compounds read low 1.02 | S. cerevisiae deletion strains, locus YNR049C, strain mso1, active compounds read low 1.02 | S. cerevisiae deletion strains, locus YNR052C, strain pop2, active compounds read low 0.982 | S. cerevisiae deletion strains, locus YOL012C, strain htz1 0.98 | S. cerevisiae deletion strains, locus YOL147C, strain pex11, active compounds read low 0.996 | S. cerevisiae deletion strains, locus YOR001W, strain rrp6, active compounds read low 1.04 | S. cerevisiae deletion strains, locus YOR061W, strain CKA2, active compounds read low 1.02 | S. cerevisiae deletion strains, locus YOR069W, strain VPS5, active compounds read low 1.01 | S. cerevisiae deletion strains, locus YOR070C, strain gyp1, active compounds read low 1 | S. cerevisiae deletion strains, locus YOR080W, strain dia2, active compounds read low 1.03 | S. cerevisiae deletion strains, locus YOR083W, strain WHI5, active compounds read low 1.01 | S. cerevisiae deletion strains, locus YOR106W, strain vam3, active compounds read low 1.01 | S. cerevisiae deletion strains, locus YOR136W, strain idh2, active compounds read low 0.994 | S. cerevisiae deletion strains, locus YOR144C, strain elg1, active compounds read low 1 | S. cerevisiae deletion strains, locus YOR184W, strain ser1, active compounds read low 1.03 | S. cerevisiae deletion strains, locus YOR231W, strain MKK1, active compounds read low 0.993 | S. cerevisiae deletion strains, locus YOR265W, strain rbl2, active compounds read low 1.01 | S. cerevisiae deletion strains, locus YOR270C, strain vph1, active compounds read low 1.03 | S. cerevisiae deletion strains, locus YOR290C, strain snf2, active compounds read low 0.988 | S. cerevisiae deletion strains, locus YOR316C, strain cot1, active compounds read low 1.02 | S. cerevisiae deletion strains, locus YPL051W, strain arl3, active compounds read low 1.01 | S. cerevisiae deletion strains, locus YPL078C, strain atp4, active compounds read low 1.02 | S. cerevisiae deletion strains, locus YPL106C, strain sse1, active compounds read low 1.02 | S. cerevisiae deletion strains, locus YPL240C, strain hsp82, active compounds read low 1.01 | S. cerevisiae deletion strains, locus YPL241C, strain CIN2, active compounds read low 1.02 | S. cerevisiae deletion strains, locus YPL256C, strain CLN2, active compounds read low 0.966 | S. cerevisiae deletion strains, locus YPR119W, strain clb2, active compounds read low 0.992 | S. cerevisiae deletion strains, locus YPR141C, strain kar3, active compounds read low 0.987 | S. cerevisiae deletion strains, locus YPR163C, strain tif3, active compounds read low 0.993 | S. cerevisiae deletion strains, locus YPR167C, strain met16, active compounds read low 1.01 | S. cerevisiae deletion strains, strain wtn01, active compounds read low 1 | S. cerevisiae strains, strain wild type, active compounds read low 1.02
